From PubChem BioAssay
An excerpt weighted towards active compounds, which were near 2.9% of everything screened.
12-LOX inh: Primary qHTS assay for inhibitors of human arachidonate 12S-lipoxygenase (ALOX12): Round 2; Potency, µM (top dose mostly 108 µM), actives largely listed as inhibitors; purified 12hLO, xylenol orange hydroperoxide absorbance; 580,000 tested, 1.1% active; Polyunsaturated fatty acid lipoxygenase ALOX12 (Homo sapiens), P18054
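Hydroperoxide product was detected by ferrous iron/xylenol orange as the 573 to 405 nm absorbance ratio. Arachidonic acid at 40 uM (final) was turned over for 30 min at room temperature by 150 nM human 12hLO, pH 7.0 Hepes buffer, after 15 min compound preincubation.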
POLB inh: qHTS Assay for Inhibitors of DNA Polymerase Beta; AID 485314, 2010; 340,000 tested, 1.3% active; Potency, µM (doses to about 114 µM), usual class: inhibitors; P06746; Pol beta primer extension/strand displacement, fluorescence kinetic
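Homogeneous kinetic assay of primer extension and strand displacement by 10 nM Pol beta, preincubated 15 min at room temperature with compound before 50 nM substrate (final) was added. Read at 0 and 10 min; four-parameter Hill fit.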
PI5P4K alpha inh: qHTS for Inhibitors of phosphatidylinositol 5-phosphate 4-kinase (PI5P4K) | max response, % | 330,000 tested, 1.2% active | AID 652105, 2013 | PI5P4Kalpha enzyme, ADP-Glo luminescence, 60 min; hits give low values; active = max response of -50% or lower; inconclusive = between -30% and -50%; inactive = -30% or higher; note: value at the top dose of about 77 µM
Target sequence (P48426 whole entry, looked up): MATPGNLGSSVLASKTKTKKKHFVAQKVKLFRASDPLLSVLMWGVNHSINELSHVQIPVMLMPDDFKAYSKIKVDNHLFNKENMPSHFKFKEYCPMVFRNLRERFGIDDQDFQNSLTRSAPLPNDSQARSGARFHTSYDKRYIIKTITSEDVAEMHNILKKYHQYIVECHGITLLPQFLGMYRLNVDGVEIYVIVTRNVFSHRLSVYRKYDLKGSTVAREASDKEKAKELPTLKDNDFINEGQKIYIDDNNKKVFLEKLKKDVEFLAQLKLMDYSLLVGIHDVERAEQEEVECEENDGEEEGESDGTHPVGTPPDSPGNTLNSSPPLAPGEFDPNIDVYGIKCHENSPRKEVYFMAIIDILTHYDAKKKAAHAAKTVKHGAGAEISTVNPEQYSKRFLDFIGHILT
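Single end-point luminescence (ADP-Glo) quantified ADP from PI5P4Kalpha turnover; ATP 5 microM final, 1 h at RT, 0.1% CHAPS and 0.28 mM EGTA in HEPES pH 7.4.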
Pol eta inh: qHTS for Inhibitors of Polymerase Eta; recombinant Pol eta, fluorescent DNA replication assay; Potency, µM (highest dose often 114 µM), most hits filed as inhibitors; 390,000 tested, 1.2% active; AID 588591, 2011
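Fluorescent replication assay: 50 nM final substrate added after a 15 min room-temperature compound preincubation with 10 nM enzyme. Signal taken at 0 min and again at 10 min.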
POLI inh: qHTS for Inhibitors of Polymerase Iota | DNA polymerase iota (Homo sapiens), Q9UNA4 | Potency, µM (series often up to 115 µM), actives largely listed as inhibitors | Pol iota fluorescent replication assay, 10 min | AID 588590, 2011 | 390,000 tested, 1% active
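Pol iota at 10 nM preincubated 15 min with compounds at room temperature; reaction started with fluorescent substrate, 50 nM final. Fluorescence read kinetically at 0 and 10 min; buffer-only wells as negative control.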
POLK inh: qHTS for Inhibitors of Polymerase Kappa | AID 588579, 2011 | Potency, µM (series often up to 107 µM), usual class: inhibitors | purified Pol kappa, fluorescent DNA synthesis assay, 10 min | 400,000 tested, 0.53% active
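First, compounds were pin-transferred onto 10 nM Pol kappa. After 15 min at room temperature, substrate was added to 50 nM final. Fluorescence was then measured kinetically at 0 and 10 min.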
A number is an active result; 0 = inactive; ? = inconclusive; - = no result given; [ ] = dose if it differs, or a comment. Unless noted, calls come from the whole dose curve; as a rule, active = well fitted inhibition curve with a large enough effect; inconclusive = small, poorly fitted or top-dose-only effect, or another doubt; inactive = no such curve, though single readings can be large or run the other way.

SMILES	12-LOX inh	POLB inh	PI5P4K alpha inh	Pol eta inh	POLI inh	POLK inh
Cc1cc(C=C2C(=O)NC(=O)NC2=O)c(C)n1-c1cccnc1	?	0	-57.9	0	0	0
C#CCN(C)C[C@H]1CN2CC[C@H]1C[C@@H]2CNC(=O)Nc1ccc(OC)cc1	0	-	-	-	-	-
Cc1ccc(N2C(=O)NC(=O)/C(=C\C=C\c3ccco3)C2=O)cc1	0	?	0	50.1µM	17.8µM	0
CCC(C)N1C(=O)/C(=C\c2cnc(N(C)C)nc2)C(=O)NC1=S (stereo not drawn)	?	0	-57.4	0	?	0
COc1ccc(CN2C(=O)NC(=O)/C(=C/c3ccc([N+](=O)[O-])o3)C2=O)cc1	-	6.31µM	-	-	-	-
Cc1cnc(C(=O)N2[C@H]3CC[C@@H]2c2cnc(-c4ccc(F)cc4)nc2C3)cn1	0	-	-	-	-	-
CN(C)c1ccc(/C=C/C=C2/C(=O)NC(=O)N(c3ccccc3)C2=O)cc1	0	0	-77.6	?	?	0
COc1cc2c(cc1OCc1ccccc1)N([S+](=O)([O-])c1ccccc1C(F)(F)F)CC21CCN(C)CC1	0	-	-	-	-	-
O=C1CC=C2C3CC4N(CCC45c4cc(O)c(O)cc4N1C25)CC3=CCBr (stereo not drawn)	?	-	-69.6	?	39.8µM	?
O=C1NC(=O)N(c2cccc(F)c2)C(=O)/C1=C/c1ccc(N2CCOCC2)cc1	?	?	-61.2	0	?	0
CN1C(=O)/C(=C\c2ccc(N3CCCCCC3)cc2)C(=O)NC1=S	0	0	-55.9	0	0	0
Cc1ccccc1OCC(=O)N1CCN(Cc2cc(=O)n3nc(-c4ccccc4C)sc3n2)CC1	0	-	-	-	-	-
COc1cc2c(cc1OCc1ccccc1)NC(=O)C21CCN(Cc2c(C)noc2C)CC1	0	-	-	-	-	-
O=C(NC1CCCCC1)OC[C@H]1C[C@@H]2CCN1C[C@@H]2c1cc(C2CCCC2)nc(-c2ccncc2)n1	31.6µM	-	-	-	-	-
O=C(C1CCCCC1)N1C[C@@H]2C[C@H](C1)c1c(/C=C/c3ccc(Cl)cc3)ccc(=O)n1C2	0	-	-	-	-	-
CC(C)CCN1CCC2(CC1)CC(c1cccnc1)=NO2	0	-	-	-	-	-
O=C(NC1CCCCC1)[C@H]1CN2CC[C@H]1C[C@@H]2Cn1cc(CCO)nn1	0	-	-	-	-	-
CNC(=O)NC(=O)COC(=O)c1cn(C)c2ccccc12	0	-	-	-	-	-
O=C(N/N=C/c1c(O)n(Cc2ccccc2)c(=O)[nH]c1=O)c1ccncc1	0	0	-55.7	0	0	0
CN1C(=O)C(=Cc2ccc(N3CCOCC3)o2)C(=O)N(C)C1=S	0	0	0	0	0	0
O=C(N/N=C/c1c(O)n(-c2ccccc2)c(=O)[nH]c1=O)c1ccncc1	0	0	0	0	0	0
Cn1cc(C(=O)NCC(=O)NC(C)(C)C)c2ccccc21	0	-	-	-	-	-
O=C(c1ccccc1)N1CCC(C(=O)O)(c2ccccc2)CC1	0[6.33 µM]	-	-	-	-	-
C#C[C@H]1CN2CC[C@H]1C[C@@H]2CNC(=O)c1ccc(F)c(Cl)c1	0	-	-	-	-	-
Cc1cccc(N2C(=O)NC(=O)/C(=C/c3ccc([N+](=O)[O-])o3)C2=O)c1	-	5.62µM	-77.8	2.51µM	3.16µM	8.91µM
SMILES	12-LOX inh	POLB inh	PI5P4K alpha inh	Pol eta inh	POLI inh	POLK inh
CCC(C)N1C(=O)/C(=C\c2ccc(N3CCCCCC3)cc2)C(=O)NC1=S (stereo not drawn)	?	0	-58.4	0	0	0
O=C(Nc1ccccc1)N1C[C@@H]2C[C@H](C1)c1c(-c3ccccc3F)ccc(=O)n1C2	0	-	-	-	-	-
C#C[C@H]1CN2CC[C@H]1C[C@@H]2CNC(=O)Nc1ccc(Oc2ccccc2)cc1	0	-	-	-	-	-
CC1=Nc2ccccc2/C1=C/c1c(O)[nH]c(=O)[nH]c1=O	28.2µM	0	0	0	?	0
CC(C)(O)C1OC2CCC3(C)C(O)(CCC4Cc5c([nH]c6ccccc56)C43C)C2=CC1=O (stereo not drawn)	0	-	-	-	-	-
CN1C[C@H](CO)C[C@@H]2c3cccc4[nH]cc(c34)C[C@H]21	0	0	0	0	0	0
C=CCn1c(O)c(/C=N/NC(=O)c2ccncc2)c(=O)[nH]c1=O	0	0	-50.4	0	0	0
CCOC(=O)c1c(-n2c(C)cc(/C=C3\C(=O)NC(=O)N(C)C3=O)c2C)sc2c1CCCC2	?	0	-	79.4µM	14.1µM	0
Cc1cc(C=C2C(=O)N(C)C(=S)N(C)C2=O)c(C)n1C1CCCCC1	?	39.8µM	?	14.1µM	?	0
C=C(C)C(Cc1c(OC)ccc(C(=O)/C=C/c2ccc(O)cc2)c1O)OO (stereo not drawn)	20µM	-	0	?	0	0
C=CCN1C(=O)/C(=C/c2cc(C)n(-c3cccnc3)c2C)C(=O)NC1=S	?	0	-66.8	0	0	0
Cc1cc(N2CCCCC2)ccc1C=C1C(=O)N(C)C(=S)N(C)C1=O	?	0	-60.0	?	0	0
Cc1cccc(N2C(=O)NC(=O)/C(=C\C=C\c3ccco3)C2=O)c1	?	?	0	?	12.6µM	0
Cc1nc(-c2ccco2)cc([C@H]2CN3CC[C@H]2C[C@@H]3CNCC2CCCCC2)n1	0	-	-	-	-	-
O=C(Nc1cccc(C(F)(F)F)c1)OC[C@H]1C[C@@H]2CCN1C[C@@H]2c1cc(C2CCCC2)nc(-c2ccncc2)n1	50.1µM	-	-	-	-	-
CCN(CC)C(=O)N[C@H]1C[C@@H]2c3cccc4[nH]cc(c34)C[C@H]2N(C)C1	0	0	-74.8	0	?	?
CCOP(=O)(C1=C(O)C(=O)C(C(C)(C)C)=CC1=O)c1ccccc1 (stereo not drawn)	0	0	0	0	31.6µM	0
CCC(C)N1C(=O)/C(=C\c2cc3c4c(c2)CCCN4CCC3)C(=O)NC1=S (stereo not drawn)	?	44.7µM	?	?	?	0
Cc1ccc(C(=O)N2[C@H]3CC[C@@H]2c2cnc(-c4ccc(F)cc4)nc2C3)cn1	39.8µM	-	-	-	-	-
COc1ccc(C(=O)N2[C@H]3CC[C@@H]2c2cnc(-c4ccc(F)cc4)nc2C3)cc1OC	0	-	-	-	-	-
O=C(Nc1ccccc1)C1=NO[C@@H]2CN(Cc3ccccn3)C[C@H]12	0	-	-	-	-	-
COc1ccc(CCn2c(O)c(/C=N/NC(=O)c3ccncc3)c(=O)[nH]c2=O)cc1OC	0	0	-82.4	0	0	0
Cc1cc(N2CCOCC2)ccc1/C=C1\C(=O)NC(=O)N(c2ccccc2)C1=O	0	0	0	0	0	0
O=C(CCc1nc2ccccc2s1)N1[C@H]2CC[C@@H]1c1cnc(-c3ccccc3)nc1C2	0	-	-	-	-	-
O=C(N/N=C/c1c(O)n(Cc2ccc(F)cc2)c(=O)[nH]c1=O)c1ccccc1	0	0	?	0	0	0
